Laboratory results: PubChem BioAssay (NCATS)
Records with an inconclusive call do not appear. Active and inactive are the calls of the source. Unless noted, calls come from the whole dose curve; as a rule, active = well fitted curve in the direction sought with a large enough effect; inconclusive = small, poorly fitted or top-dose-only effect, or another doubt; inactive = no such curve, though single readings can be large; an effect the other way counts as inactive or inconclusive.

Assays:
[1] = Cell Viability - BJ (AID 421; calls by dose curve;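 note: potency is the fitted concentration of half-maximal effect; cells exposed to compound for 40 hours at 37 °C before readout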); conditions: BJ fibroblast viability, qHTS
Outline: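 Quantitative HTS: ATP depletion in BJ cells after 40 hr compound exposure in complete culture medium, detected with CellTiter-Glo; AC50 from standard Hill fits.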

[2] = Cell Viability - Jurkat (AID 426;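 active = dose-dependent loss of cell ATP signal giving a full or clear fitted curve, ranked by lower potency value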; note: potency is the fitted concentration of half-maximal effect); conditions: qHTS
Outline: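 qHTS, 1536-well; Jurkat E6-1, 5000 cells/well, complete medium; cpd 40 hr, 37 °C; CellTiter-Glo 20 min RT; luminescence. AC50 by Hill fit.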

[3] = Cell Viability - Hek293 (AID 427;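 active = compounds whose dose-response curve shows a full or clear partial loss of cell viability, called from curve shape rather than a numeric limit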;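 note: potency is the fitted concentration of half-maximal effect; cells exposed to compound for 40 hours at 37 °C before reading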); conditions: qHTS
Outline: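 AC50 values derive from Hill-modelled concentration-response of ATP-based luminescence, normalized between DMSO-only and 100 uM tamoxifen controls. Cells were exposed in complete culture medium for 40 hr at 37 °C before detection.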

[4] = Cell Viability - HepG2 (AID 433; calls by dose curve;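 note: potency is the fitted concentration of half-maximal effect; potency for ATP loss meaning cytotoxicity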); conditions: qHTS
Outline: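 HepG2 hepatocellular carcinoma cells (1500/well) were treated with compounds for 40 h at 37 °C in complete medium; intracellular ATP was read by CellTiter-Glo luminescence. Data were normalized to DMSO and 100 uM tamoxifen, and AC50 came from Hill fits.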

[5] = Cell Viability - MRC5 (AID 434; calls by dose curve;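 note: potency is the fitted concentration of half-maximal effect; potency reflects cytotoxicity seen as loss of intracellular ATP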); conditions: MRC5 lung fibroblast viability, qHTS
Outline: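 MRC5 normal human lung fibroblasts, 1500 cells/well, exposed to compound for 40 hr at 37 C. Cellular ATP was read by CellTiter-Glo luminescence; data normalized to DMSO and 100 uM tamoxifen, with AC50 from Hill fits.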

[6] = Cell Viability - SK-N-SH (AID 435; calls by dose curve;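 note: potency is the fitted concentration of half-maximal effect; compound exposure lasted 40 h at 37 °C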); conditions: SK-N-SH neuroblastoma cell viability qHTS
Outline: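 SK-N-SH human neuroblastoma cells (1500/well) were exposed to compounds in complete medium for 40 h at 37 °C, and intracellular ATP was then measured by CellTiter-Glo luminescence. AC50 was taken from Hill fits, normalized to DMSO and 100 uM tamoxifen.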

[7] = target: Mitogen-activated protein kinase 10 (Mus musculus) (UniProt Q61831); assay: JNK3 AlphaScreen Assay (AID 530; active = well fitted curve in either direction with a large enough effect, not every such curve was filed as active;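 note: kinase came from lysate of stimulated human HepG2 cells; signal reports phosphorylation of biotinylated GST-cJun 1-79 at Ser73 with 10 µM ATP; % is set by controls: 0 for no effect and ±100 for the full control effect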); conditions: JNK3 lysate, c-Jun phosphorylation; series mostly up to 57.1 µM
Outline: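 Pre-activated (IL-1β/TNFα) JNK3 in HepG2 lysates phosphorylates biotin-GST-cJun(1-79), 10 uM ATP; anti-phospho-cJun(Ser73) AlphaScreen read at room temperature, pH 7.6 Tris buffer. Compounds pre-incubated 15 min as titrations.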

[8] = Cell Viability - N2a (AID 540); conditions: N2a mouse neuroblastoma cell viability; activity change, negative = cytotoxicity: at 92.2 µM (top of the series);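 note: plate controls were DMSO alone for no effect and tamoxifen control for full effect; nearly all actives have a fitted effect of over 45% in size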
Outline: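 Luminescent ATP signal (CellTiter-Glo, 20 min at room temperature) served as the viability read-out after N2a cells were treated with compounds for 40 hours at 37 °C. Concentration-response data were fitted to the Hill equation for AC50.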

[9] = Cell Viability - NIH 3T3 (AID 541); conditions: NIH 3T3 cell viability, qHTS; activity change, negative = cytotoxicity: at 92.2 µM (top of the series);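 note: plate controls were DMSO alone for no effect and tamoxifen positive control for full effect; nearly all actives have a fitted effect of over 25% in size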
Outline: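 Luminescent ATP signal (CellTiter-Glo) served as the viability read-out after NIH 3T3 cells were exposed to compounds over a concentration range for 40 hr at 37 °C. Hill-equation modelling of concentration-response data gave AC50.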

[10] = Cell Viability - HUV-EC-C (AID 542); conditions: HUV-EC-C endothelial cell viability, qHTS; series mostly up to 92.2 µM; note: % is set by controls: 0 for no effect and ±100 for the full control effect; nearly all actives have a fitted effect of over 35% in size
Outline: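 qHTS cytotoxicity: HUV-EC-C, 1000 cells/well, 5 hr settle, compound 40 hr 37 °C, CellTiter-Glo, luminescence. AC50 via Hill equation.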

[11] = Cell Viability - H-4-II-E (AID 543); conditions: H-4-II-E rat hepatoma viability; series mostly up to 92.2 µM; note: % is set by controls: 0 for no effect and ±100 for the full control effect; nearly all actives have a fitted effect of over 35% in size
Outline: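 Luminescent ATP signal (CellTiter-Glo) served as the viability read-out, with cytotoxicity seen as a concentration-dependent ATP drop. Cells were treated for 40 hours in complete medium. AC50 values derive from Hill-equation modelling.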

[12] = Cell Viability - SH-SY5Y (AID 544); conditions: SH-SY5Y neuroblastoma cell viability; viability change, negative = cytotoxic: at 92.2 µM (top of the series); note: nearly all actives have a fitted effect of over 55% in size
Outline: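 Luminescent ATP read-out (CellTiter-Glo) measures loss of viable SH-SY5Y neuroblastoma cells after 40 hr compound exposure at 37 °C. AC50 values derive from standard Hill modelling of qHTS concentration-response data.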

[13] = Cellular Toxicity (caspase-3) HepG2 (AID 654); conditions: HepG2 caspase-3 activation, luminescence; series mostly up to 92.2 µM;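 note: cells exposed to compound for 16 hours before reading; 0% = DMSO alone and 100% = caspase signal from 100 µM tamoxifen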
Outline: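 Cells plated 5 hr at 37 °C, compound added, incubated 16 hr at 37 °C. Caspase-Glo 3/7 reagent followed, 20 min at room temperature, then luminescence read. Activation scored as signal increase; AC50 from Hill fit.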

[14] = Cellular Toxicity (caspase-3) Jurkat (AID 655); conditions: Jurkat caspase-3 activation, luminescence; caspase-3 activation: at 92.2 µM (top of the series), DMSO = 0%, tamoxifen = 100%;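 note: cells exposed to compound for 16 h at 37 °C before reading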
Outline: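 Jurkat cells (5000/well) in complete medium were treated with compounds for 16 hr at 37 °C, then Caspase-Glo 3/7 luminescence was read after 20 min at room temperature. Data normalized to DMSO (basal) and 100 uM tamoxifen (100%); AC50 from Hill fit.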

[15] = Cellular Toxicity (caspase-3) HUV-EC-C (AID 656); conditions: HUV-EC-C cells, caspase-3 activation (apoptosis), vehicle = 0, 100 µM tamoxifen = 100%; series mostly up to 92.2 µM
Outline: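 HUV-EC-C endothelial cells, 1000/well, were pre-incubated 5 hr at 37°C, then exposed to compounds for 16 hr at 37°C. Caspase-Glo 3/7 luminescence was read after 20 min at room temperature. AC50 came from Hill fits, normalized to DMSO and 100 uM tamoxifen.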

[16] = Cellular Toxicity (caspase-3) SHSY5Y (AID 657); conditions: SH-SY5Y caspase-3 activation, DMSO zero, 10 µM staurosporine = 100%; series mostly up to 91.7 µM
Outline: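 SH-SY5Y human neuroblastoma cells (1500/well) were treated with compounds for 16 h at 37 °C, then Caspase-Glo 3/7 luminescence was read after 1 h at room temperature. Data normalized to DMSO and 10 uM staurosporine; AC50 from Hill fits.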

[17] = Cellular Toxicity (caspase-3) BJ (AID 658); conditions: BJ fibroblasts, luminescence, normalized: DMSO 0%, staurosporine 100%; series mostly up to 91.7 µM
Outline: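 BJ human foreskin fibroblasts, 1000 cells/well, treated 16 hours at 37 °C in complete medium; caspase 3/7 activity by Caspase-Glo luminescence after 1 hr at room temperature. Normalized to DMSO and 10 uM staurosporine; AC50 from Hill fits.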

[18] = Cellular Toxicity (caspase-3) MRC-5 (AID 659); conditions: MRC-5 cells, luminescence, normalized: DMSO 0%, 10 µM staurosporine 100%; series mostly up to 91.7 µM
Outline: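 MRC-5 human normal lung fibroblasts, 1500 cells/well, treated 16 h at 37 °C in complete medium. Caspase 3/7 measured by Caspase-Glo luminescence after 1 h at room temperature. Normalized to DMSO and 10 uM staurosporine; AC50 from Hill fit.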

[19] = Cell Viability - Mesenchymal (AID 546); conditions: mesenchymal cells viability, qHTS; series mostly up to 91.7 µM;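 note: cells exposed to compound for 40 hours before reading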
Outline: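 Human kidney mesenchymal cells from normal renal glomeruli, 1000 cells/well, rested 5 hr at 37 °C, then treated 40 hr at 37 °C in complete medium. Cellular ATP read by CellTiter-Glo luminescence; AC50 from Hill-equation fits.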

[20] = Cell Viability - Renal Proximal Tubule (AID 545); conditions: renal proximal tubule cells viability, primary cells of rat origin; series mostly up to 91.7 µM; note: nearly all actives have a fitted effect of over 40% in size
Outline: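 Primary rat renal proximal tubule cells (1000/well) were treated with compounds for 40 hr at 37 °C in complete medium. Intracellular ATP was measured by CellTiter-Glo luminescence, and AC50 values came from Hill-equation fits of concentration-response data.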

Cc1ccccc1C#N
inactive: Potency [1] > 92 µM | Potency [2] > 92 µM | Potency [3] > 92 µM | Potency [4] > 92 µM | Potency [5] > 92 µM | Potency [6] > 92 µM | outcome [7] | activity change, negative = cytotoxicity [8] -9.75% | Potency [9] | Potency [10] | Potency [11] | Potency [12] | Potency [13] | caspase-3 activation [14] 0.133% | outcome [15] | outcome [16] | outcome [17] | outcome [18]

COC(=O)c1ccccc1
inactive: Potency [1] > 92 µM | Potency [2] > 92 µM | Potency [3] > 92 µM | Potency [4] > 92 µM | Potency [5] > 92 µM | Potency [6] > 92 µM | outcome [7] | activity change, negative = cytotoxicity [8] -10.2% | Potency [9] | Potency [10] | Potency [11] | Potency [12] | Potency [19] | Potency [13] | caspase-3 activation [14] 2.94% | outcome [15] | outcome [16] | outcome [17] | outcome [18]

O=[N+]([O-])c1ccc(NCCO)c(OCCO)c1
inactive: Potency [1] > 92 µM | Potency [2] > 92 µM | Potency [3] > 92 µM | Potency [4] > 92 µM | Potency [5] > 92 µM | Potency [6] > 92 µM | outcome [7] | activity change, negative = cytotoxicity [8] -0.601% | Potency [9] | Potency [10] | Potency [11] | Potency [12] | Potency [19] | Potency [13] | caspase-3 activation [14] 3.12% | outcome [15] | outcome [16] | outcome [17] | outcome [18]

Cc1ccc2oc(=O)ccc2c1
inactive: Potency [1] > 92 µM | Potency [2] > 92 µM | Potency [3] > 92 µM | Potency [4] > 92 µM | Potency [5] > 92 µM | Potency [6] > 92 µM | outcome [7] | activity change, negative = cytotoxicity [8] -1.53% | Potency [9] | Potency [10] | Potency [11] | Potency [20] | Potency [19] | caspase-3 activation [14] 0.624% | outcome [15] | outcome [16] | outcome [17] | outcome [18]

CCCC(Cl)CCCC(Cl)CCC(Cl)CCC(Cl)CCC(Cl)CCCC(Cl)CCC (stereo not drawn)
inactive: Potency [1] > 92 µM | Potency [2] > 92 µM | Potency [3] > 92 µM | Potency [4] > 92 µM | Potency [5] > 92 µM | Potency [6] > 92 µM | outcome [7] | activity change, negative = cytotoxicity [8] -0.927% | Potency [9] | Potency [10] | Potency [11] | Potency [12] | Potency [19] | Potency [13] | caspase-3 activation [14] -0.794% | outcome [15] | outcome [16] | outcome [17] | outcome [18]
